Sampled rows, rich in hits. Any-hit rate of the full collection: about 3.1%.
LGR2 inh: inhibitors of bursicon-induced Drosophila LGR2 receptor cAMP signaling; HEK293 LGR2, CRE-luciferase, bursicon-stimulated, 4 h; AID 720647; 0.35% of 380,000 active; inhibition, % at 9.99 µM;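 active = drop in luminescence signal, shown as inhibition above about 50% in the replicate tests, limit read from the data, passing the limit was not always enough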;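 note: agonist challenge used bursicon conditioned medium at about half maximal strength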
TWEAK-Fn14 inh: inhibitors of TWEAK-Fn14 interaction signaling. TWEAK-stimulated Fn14 reporter cells, luciferase luminescence, 8 h. inhibition, % at 10 µM. 2% of 360,000 active; in the data active = inhibition above about 50%
PAX8 inh HTS: inhibitors of PAX8 transcriptional activity in RMG-I cells | RMG-I TPO-luciferase reporter, SteadyGlo, 24 h | inhibition, % at 12.6 µM | 1.2% of 360,000 active;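 active = mean replicate inhibition at least 60% with every replicate also reaching 60%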;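 note: luciferase light reporting Pax8 driven TPO promoter activity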
TROY NFkB inh: TROY signaling inhibition. Q293 LMP1-TROYcd NF-kB luciferase reporter, 4 h. inhibition, % at 10 µM. 0.98% of 360,000 active. AID 1347056;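 active = compounds whose plate-normalised and pattern-corrected inhibition of the luciferase reporter signal at the single screening dose is 50% or more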
LMP1 NFkB inh: inhibitors of Epstein-Barr LMP1-induced NF-kappaB reporter. LMP1-induced NF-kappaB luciferase reporter cells, luminescence. inhibition, % at 12.5 µM. 0.69% of 350,000 active; in the data active = inhibition above about 41%
EWS-Fli inh: inhibitors of EWS/Fli oncoprotein transcriptional activity. A673 NR0B1-luciferase reporter, viability-normalised. inhibition, % at 12.6 µM. 0.67% of 350,000 active. AID 651661;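 active = mean inhibition of at least 50% after viability correction, with every replicate also passing that limit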;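 note: firefly luciferase signal divided by Alamar Blue viability fluorescence both relative to DMSO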
Each line names hits and unclear results; the compound was inactive in the other large screens.

CCOC(=O)C(C)(C)NS(=O)(=O)c1ccc(Cl)c([N+](=O)[O-])c1	none
c1ccc(OCCCCn2cnc3ccccc32)cc1	TWEAK-Fn14 inh 74 (no result: LGR2 inh, PAX8 inh HTS, TROY NFkB inh, EWS-Fli inh)
COc1ccc2c(C(=O)CCl)c[nH]c2c1	TWEAK-Fn14 inh 53
Cc1ccc(CNC(=S)Nc2ccc3c(c2)c(=O)n(C)n3Cc2cccc(C(F)(F)F)c2)cc1	TWEAK-Fn14 inh 57.0, TROY NFkB inh 60.9 (no result: LMP1 NFkB inh)
OC(c1cc(-c2cccc(Cl)c2)nc2ccccc12)C1CCCCN1 (stereo not drawn)	none
N#C[C@H]1[C@@H](c2ccc(C3=CCCCC3)cc2)[C@@H](CO)N1C(=O)c1ccccn1	none (no result: TWEAK-Fn14 inh, TROY NFkB inh, LMP1 NFkB inh)
CCCC#Cc1cnc2c(c1)C(=O)N([C@H](C)CO)C[C@H](C)[C@H](CN(C)C(=O)Nc1ccccc1F)O2	none (no result: TWEAK-Fn14 inh, PAX8 inh HTS, TROY NFkB inh, LMP1 NFkB inh)
O=C(Nc1ccccc1)N1CC(=O)N2[C@@H](CO)[C@@H](c3ccc(C#CC4CCCC4)cc3)[C@@H]2C1	none (no result: TWEAK-Fn14 inh, PAX8 inh HTS, TROY NFkB inh, LMP1 NFkB inh)
Cc1ccc2[nH]c3nc(N/N=C/c4cccc(O)c4)nnc3c2c1	none
COc1cc(C(=O)Nc2nc(-c3cccs3)cs2)cc(OC)c1OC	LGR2 inh 59, TWEAK-Fn14 inh 56 (no result: PAX8 inh HTS)
CCCC(=O)Nc1ccc2c(c1)C(=O)N(C)C[C@@H](OC)[C@@H](C)CN(C(=O)CC1CC1)[C@@H](C)CO2	none (no result: TWEAK-Fn14 inh, TROY NFkB inh, LMP1 NFkB inh)
O=C(NCC[C@H]1CC[C@H](NS(=O)(=O)c2ccc(F)cc2)[C@H](CO)O1)c1ccccc1F	none (no result: TWEAK-Fn14 inh, PAX8 inh HTS, TROY NFkB inh, LMP1 NFkB inh)
CC(C)CC#Cc1ccc([C@H]2[C@@H](CO)N3C(=O)CN(C(=O)c4ccc5c(c4)OCO5)C[C@H]23)cc1	none (no result: TWEAK-Fn14 inh, TROY NFkB inh, LMP1 NFkB inh)
O=C(O)c1ccc(N/N=C/c2ccc(C(F)(F)F)cc2)cc1	LGR2 inh 93, TWEAK-Fn14 inh 90, LMP1 NFkB inh 44, EWS-Fli inh inconclusive
Cc1ccc(S(=O)(=O)N(C)C[C@H]2OCCCC[C@@H](C)Oc3ccc(NS(=O)(=O)c4ccc(Cl)cc4)cc3C(=O)N([C@@H](C)CO)C[C@H]2C)cc1	PAX8 inh HTS 72.7 (no result: TWEAK-Fn14 inh, TROY NFkB inh, LMP1 NFkB inh)
Cn1c(Sc2ccc(Br)cc2)c(C=O)c2ccccc21	TWEAK-Fn14 inh 55 (no result: PAX8 inh HTS, TROY NFkB inh, EWS-Fli inh)
CCc1cnc(N2[C@@H](C#N)[C@@H](c3ccc(C#CCC4CCCC4)cc3)[C@@H]2CO)s1	PAX8 inh HTS 73 (no result: TWEAK-Fn14 inh, TROY NFkB inh, LMP1 NFkB inh)
Cc1noc(C)c1S(=O)(=O)Nc1ccc2c(c1)C(=O)N([C@H](C)CO)C[C@@H](C)[C@H](CN(C)S(=O)(=O)c1ccc(Cl)cc1)OCCCC[C@@H](C)O2	none (no result: TWEAK-Fn14 inh, TROY NFkB inh, LMP1 NFkB inh)
COc1ccc(-c2ccc3c(c2)[C@@H]2[C@@H](CCN2S(=O)(=O)c2ccc(OC)cc2)[C@@H](CO)N3)cc1	none (no result: TWEAK-Fn14 inh, TROY NFkB inh, LMP1 NFkB inh)
C[C@@H]1CN([C@@H](C)CO)C(=O)c2cc(NS(=O)(=O)c3ccc(F)cc3)ccc2O[C@@H](C)CCCCO[C@@H]1CN(C)S(=O)(=O)c1ccc(Cl)cc1	none (no result: TWEAK-Fn14 inh, TROY NFkB inh, LMP1 NFkB inh)
Cc1cc(NC(=O)COC(=O)C2CCN(S(=O)(=O)c3ccc(Cl)cc3)CC2)no1	none (no result: LGR2 inh, EWS-Fli inh)
O=C(Nc1nc2ccccc2[nH]1)c1ccc(F)cc1	TWEAK-Fn14 inh 69 (no result: PAX8 inh HTS)
CC(=O)N1CCc2c(sc(NC(=O)C3CC3)c2-c2nc3ccccc3s2)C1	none
O=[N+]([O-])c1c(Nc2ccccn2)cc(Cl)c2nonc12	LMP1 NFkB inh 54.3 (no result: LGR2 inh)
O=[N+]([O-])c1ccc(N=Nc2c(Cl)cc(O)cc2Cl)cc1	TWEAK-Fn14 inh 87, PAX8 inh HTS 98
CN1N=C2c3ccccc3CCC2C1c1ccc(Cl)cc1 (stereo not drawn)	TWEAK-Fn14 inh 54
CC(C)(C)[C@H]1C=C(C(=O)N2CCCCCCC2)O[C@@H](OCc2ccc(CO)cc2)C1	none (no result: LGR2 inh, TWEAK-Fn14 inh, TROY NFkB inh, LMP1 NFkB inh)
Cc1nn(-c2ccc(Cl)cc2)c(=O)c2ccccc12	none
C=CCn1c2ccccc2c(=O)c2cc(C#CC3(O)CCCCC3)ccc21	LGR2 inh inconclusive, TROY NFkB inh 70
COc1cc(-c2nc(-c3ccc(NC(=O)c4ccc(Br)o4)cc3)no2)cc(OC)c1OC	TWEAK-Fn14 inh 59.4 (no result: LGR2 inh, PAX8 inh HTS, EWS-Fli inh)
O=C(N/N=C/c1ccc(C(F)(F)F)cc1)c1ccc(O)cc1	none
COc1cc([N+](=O)[O-])cc(/C=N/NC(=O)C(O)(c2ccccc2)c2ccccc2)c1O	none
O=C(C[C@H]1CC[C@@H](NC(=O)Nc2cc(F)ccc2F)[C@@H](CO)O1)Nc1ccc(-c2ccccc2)cc1	none (no result: TWEAK-Fn14 inh, TROY NFkB inh, LMP1 NFkB inh)
N#C[C@@H]1[C@H](c2ccc(-c3ccccc3F)cc2)[C@@H](CO)N1C(=O)Cc1ccccc1	PAX8 inh HTS 103 (no result: TWEAK-Fn14 inh, TROY NFkB inh, LMP1 NFkB inh)
CN(C)C(=O)c1ccc(-c2ccccc2[C@H]2[C@H](C#N)N(C(=O)C3CCCCC3)[C@H]2CO)cc1	none (no result: TWEAK-Fn14 inh, TROY NFkB inh, LMP1 NFkB inh)
Cc1ccc(N=Nc2cc(C)ccc2N)cc1	LGR2 inh 68

Source: PubChem BioAssay (several laboratories)
